# Source: the supplement of paper PMC8728848
# The sample as a whole holds a higher share of the strongest signals than the screen did.
# B1: EfCBM33A (Enterococcus faecalis), Q838S1 (protein)
# chain: MKKSLLTIVLAFSFVLGGAALAPTVSEAHGYVASPGSRAFFGSSAGGNLNTNVGRAQWEPQSIEAPKNTFITGKLASAGVSGFEPLDEQTATRWHKTNITTGPLDITWNLTAQHRTASWDYYITKNGWNPNQPLDIKNFDKIASIDGKQEVPNKVVKQTINIPTDRKGYHVIYAVWGIGDTVNAFYQAIDVNIQ
# Experiments:
# Assay in all cases: glycan array binding signal (z-score within array); higher = stronger binding
# Settings in all cases: glycan notation: IUPAC condensed, linker removed
# [1] = target: GlcNAc(b1-3)[GlcNAc(b1-6)]GalNAc
# Method in brief: (§1)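 From the Consortium for Functional Glycomics database, 3228 arrays were curated, keeping only those whose protein sequence was available. Binding is given as a within-array Z-score averaged across arrays sharing a protein sequence and across linkers. Negative Z-scores can be read as non-binding.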
# [2] = target: GlcNAc(b1-4)GlcNAc(b1-4)GlcNAc(b1-4)GlcNAc(b1-4)GlcNAc(b1-4)GlcNAc
# Method in brief: as §1
# Kdn(a2-6)Gal(b1-4)GlcNAc = target: Kdn(a2-6)Gal(b1-4)GlcNAc
# Method in brief: as §1
# [3] = target: Man(a1-2)Man(a1-2)Man(a1-3)Man
# Method in brief: as §1
# [4] = target: Man(a1-2)Man(a1-3)[Man(a1-2)Man(a1-6)]Man
# Method in brief: as §1
# [5] = target: Man(a1-3)[Man(a1-6)]Man(a1-6)[Man(a1-3)]Man(b1-4)GlcNAc(b1-4)GlcNAc
# Method in brief: as §1
# MurNAc(b1-4)GlcNAc = target: MurNAc(b1-4)GlcNAc
# Method in brief: as §1
# [6] = target: Neu5Ac(a2-3)Gal(b1-4)GlcNAc(b1-2)Man(a1-3)[GlcNAc(b1-4)][Neu5Ac(a2-3)Gal(b1-4)GlcNAc(b1-2)Man(a1-6)]Man(b1-4)GlcNAc(b1-4)GlcNAc
# Method in brief: as §1
# [7] = target: Neu5Ac(a2-3)Gal(b1-4)GlcNAc(b1-3)Gal(b1-4)GlcNAc
# Method in brief: as §1
# [8] = target: Neu5Ac(a2-3)Gal(b1-4)GlcNAc(b1-3)Gal(b1-4)GlcNAc(b1-3)[Neu5Ac(a2-3)Gal(b1-4)GlcNAc(b1-3)Gal(b1-4)GlcNAc(b1-6)]GalNAc
# Method in brief: as §1
# [9] = target: Neu5Ac(a2-3)Gal(b1-4)GlcNAc(b1-3)[Neu5Ac(a2-3)Gal(b1-4)GlcNAc(b1-6)]GalNAc
# Method in brief: as §1
# [10] = target: Neu5Ac(a2-3)Gal(b1-4)[Fuc(a1-3)]GlcNAc(b1-3)GalNAc
# Method in brief: as §1
# [11] = target: Neu5Ac(a2-6)Gal(b1-4)GlcNAc(b1-2)Man(a1-3)Man(b1-4)GlcNAc(b1-4)GlcNAc
# Method in brief: as §1
# [12] = target: Neu5Ac(a2-6)Gal(b1-4)GlcNAc(b1-2)Man(a1-3)[Gal(b1-4)GlcNAc(b1-2)Man(a1-6)]Man(b1-4)GlcNAc(b1-4)GlcNAc
# Method in brief: as §1
# [13] = target: Neu5Ac(a2-6)Gal(b1-4)GlcNAc(b1-2)[Neu5Ac(a2-6)Gal(b1-4)GlcNAc(b1-4)]Man(a1-3)[GlcNAc(b1-4)][Neu5Ac(a2-6)Gal(b1-4)GlcNAc(b1-2)[Neu5Ac(a2-6)Gal(b1-4)GlcNAc(b1-6)]Man(a1-6)]Man(b1-4)GlcNAc(b1-4)GlcNAc
# Method in brief: as §1
# [14] = target: Neu5Ac(a2-6)Gal(b1-4)GlcNAc(b1-2)[Neu5Ac(a2-6)Gal(b1-4)GlcNAc(b1-6)]Man(a1-6)[Neu5Ac(a2-6)Gal(b1-4)GlcNAc(b1-2)Man(a1-3)][GlcNAc(b1-4)]Man(b1-4)GlcNAc(b1-4)GlcNAc
# Method in brief: as §1
# [15] = target: Neu5Ac(a2-6)Gal(b1-4)GlcNAc(b1-3)Gal(b1-4)GlcNAc
# Method in brief: as §1
# [16] = target: Neu5Ac(a2-6)Gal(b1-4)GlcNAc(b1-3)Gal(b1-4)GlcNAc(b1-3)[Neu5Ac(a2-6)Gal(b1-4)GlcNAc(b1-3)Gal(b1-4)GlcNAc(b1-6)]GalNAc
# Method in brief: as §1
# [17] = target: Neu5Ac(a2-6)Gal(b1-4)GlcNAc(b1-6)[Gal(b1-3)GlcNAc(b1-3)]Gal(b1-4)Glc
# Method in brief: as §1
# [18] = target: Neu5Ac(a2-8)Neu5Ac(a2-8)Neu5Ac
# Method in brief: as §1
# [19] = target: Neu5Gc(a2-8)Neu5Gc(a2-6)Gal(b1-4)GlcNAc
# Method in brief: as §1
binder,measurement,setting,value
B1,glycan array binding signal (z-score),[1],-0.941
same,glycan array binding signal (z-score),[2],0.083
same,glycan array binding signal (z-score),Kdn(a2-6)Gal(b1-4)GlcNAc,0.328
same,glycan array binding signal (z-score),[3],-0.162
same,glycan array binding signal (z-score),[4],0.783
same,glycan array binding signal (z-score),[5],0.455
same,glycan array binding signal (z-score),MurNAc(b1-4)GlcNAc,0.631
same,glycan array binding signal (z-score),[6],0.122
same,glycan array binding signal (z-score),[7],-0.177
same,glycan array binding signal (z-score),[8],7.32
same,glycan array binding signal (z-score),[9],3.14
same,glycan array binding signal (z-score),[10],2.79
same,glycan array binding signal (z-score),[11],2.04
same,glycan array binding signal (z-score),[12],0.519
same,glycan array binding signal (z-score),[13],2.16
same,glycan array binding signal (z-score),[14],0.103
same,glycan array binding signal (z-score),[15],2.76
same,glycan array binding signal (z-score),[16],0.687
same,glycan array binding signal (z-score),[17],-0.451
same,glycan array binding signal (z-score),[18],0.016
same,glycan array binding signal (z-score),[19],-0.736
